Measurements taken from PubChem BioAssay (NCATS).
Results filed as inconclusive are left out. Active and inactive are the calls of the source. Calls follow the shape of the dose curve; as a rule, active = well fitted curve in the direction sought with a large enough effect; inconclusive = small, poorly fitted or top-dose-only effect, or another doubt; inactive = no such curve, though single readings can be large; an effect the other way counts as inactive or inconclusive.

Experiment: qHTS of pediatric cancer cell lines to identify multiple opportunities for drug repurposing: Confirmatory screen for LAN-5 cells (AID 1347113)
Conditions: LAN-5 neuroblastoma cell viability; series mostly up to 45.9 µM; activity change, negative = cytotoxicity: at the top concentration
Summary of the method: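 Cells (500-1,000/well) in growth media were settled 5 h at 37 degrees C, then given compounds for 48 h. Viability was read as CellTiter-Glo luminescence. Primary runs used MIPE at 11 points (0.78 nM-46 µM) and NPC at 8 points (0.59 nM-46 µM); follow-ups used 11 points.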
% is scaled to controls: 0 for no effect and ±100 for the full control effect; potency is read from the fitted curve at half-maximal effect.
Also: nearly all actives have a fitted effect of over 65% in size.

Row | SMILES | activity change, negative = cytotoxicity | Potency | outcome
1 | CC(=O)[C@H]1CC[C@H]2[C@@H]3C[C@H](C)C4=CC(=O)CC[C@]4(C)[C@H]3[C@@H](O)C[C@]12C | 11.1% (inactive) | – | –
2 | C[C@@H]1CN(CCCn2c3ccccc3c3ccccc32)C[C@H](C)N1 | – | 32.9 µM (active) | –
3 | C[C@]12CCC(=O)C=C1CC[C@H]1[C@@H]3CC[C@](O)(C(=O)CO)[C@@]3(C)C[C@H](O)[C@@]12F | 3.79% (inactive) | – | –
4 | C[C@H]1C[C@H]2[C@@H]3CCC4=CC(=O)C=C[C@]4(C)[C@@]3(Cl)[C@@H](O)C[C@]2(C)[C@@]1(O)C(=O)CO | – | – | inactive
5 | C[C@]12C=CC(=O)C=C1[C@@H](F)C[C@@H]1[C@@H]2[C@@H](O)C[C@@]2(C)[C@H]1CC[C@]2(O)C(=O)CO | 38.5% (inactive) | – | –
6 | CC(=O)OCC(=O)[C@@]12OC(C)(C)O[C@@H]1C[C@H]1[C@@H]3C[C@H](F)C4=CC(=O)C=C[C@]4(C)[C@@]3(F)[C@@H](O)C[C@@]12C | -3.47% (inactive) | – | –
7 | CCCCC(=O)O[C@]1(C(=O)CO)CC[C@H]2[C@@H]3CCC4=CC(=O)CC[C@]4(C)[C@H]3[C@@H](O)C[C@@]21C | -27.6% (inactive) | – | –
8 | CCC(C(=O)OCCN(CC)CC)c1ccccc1 (stereo unspecified) | 13.8% (inactive) | – | –
9 | C=C1C[C@H]2[C@@H]3C=C(C)C4=CC(=O)CC[C@]4(C)[C@H]3CC[C@]2(C)[C@@]1(OC(C)=O)C(C)=O | -13.4% (inactive) | – | –
10 | COc1cccc2c1C(=O)c1c(O)c3c(c(O)c1C2=O)C[C@@](O)(C(=O)CO)C[C@@H]3O[C@H]1C[C@H](N)[C@H](O)[C@H](C)O1 | – | 1.04 µM (active) | –
11 | OC[C@H]1O[C@@H](n2cnc3c(=S)nc[nH]c32)[C@H](O)[C@@H]1O | – | 1.17 µM (active) | –
12 | COCc1c(C(C)C)nc(C(C)C)c(/C=C/[C@@H](O)C[C@@H](O)CC(=O)O)c1-c1ccc(F)cc1 | – | 13.1 µM (active) | –
13 | NC(=O)CC[C@@H]1NC(=O)[C@H](Cc2ccccc2)NC(=O)[C@H](Cc2ccc(O)cc2)NC(=O)CCSSC[C@@H](C(=O)N2CCC[C@H]2C(=O)N[C@@H](CCCN=C(N)N)C(=O)NCC(N)=O)NC(=O)[C@H](CC(N)=O)NC1=O | -6.3% (inactive) | – | –
14 | CC1(C)O[C@@H]2C[C@H]3[C@@H]4C[C@H](F)C5=CC(=O)CC[C@]5(C)[C@H]4[C@@H](O)C[C@]3(C)[C@]2(C(=O)CO)O1 | 14.3% (inactive) | – | –
15 | CC(=O)Oc1ccc(C(c2ccc(OC(C)=O)cc2)c2ccccn2)cc1 | 7.59% (inactive) | – | –
16 | C[C@@H]1C[C@H]2[C@@H]3CCC4=CC(=O)C=C[C@]4(C)[C@@]3(F)[C@@H](O)C[C@]2(C)[C@H]1C(=O)CO | 21.2% (inactive) | – | –
17 | CN(C)C(=S)SC(=S)N(C)C | – | 3.69 µM (active) | –

Experiment: qHTS of pediatric cancer cell lines to identify multiple opportunities for drug repurposing: Confirmatory screen for DAOY cells (AID 1347114)
Conditions: DAOY medulloblastoma cells viability, cytotoxicity qHTS; series mostly up to 45.9 µM; activity change, negative = cytotoxic: at the top concentration
Summary of the method: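 Viability measured as metabolically active cells via CellTiter-Glo luminescence following 48 hours of compound exposure, 11-point dilutions in confirmatory testing. 500-1,000 cells/well plated 5 hours before dosing; controls were DMSO and 2.3 µM bortezomib.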

Row | SMILES | Potency | activity change, negative = cytotoxic
18 | C[C@@H]1CN(CCCn2c3ccccc3c3ccccc32)C[C@H](C)N1 | 20.8 µM (active) | –
19 | NC(CO)(CO)CO | – | 2.19% (inactive)
20 | C[C@]12CCC(=O)C=C1CC[C@H]1[C@@H]3CC[C@](O)(C(=O)CO)[C@@]3(C)C[C@H](O)[C@@]12F | – | 8.88% (inactive)
21 | C[C@H]1C[C@H]2[C@@H]3CCC4=CC(=O)C=C[C@]4(C)[C@@]3(Cl)[C@@H](O)C[C@]2(C)[C@@]1(O)C(=O)CO | – | 5.7% (inactive)
22 | CCCC(=O)O[C@]1(C(=O)CO)CC[C@H]2[C@@H]3CCC4=CC(=O)CC[C@]4(C)[C@H]3[C@@H](O)C[C@@]21C | – | 10.6% (inactive)
23 | C[C@]12C=CC(=O)C=C1[C@@H](F)C[C@@H]1[C@@H]2[C@@H](O)C[C@@]2(C)[C@H]1CC[C@]2(O)C(=O)CO | – | 11.8% (inactive)
24 | CC(=O)OCC(=O)[C@@]12OC(C)(C)O[C@@H]1C[C@H]1[C@@H]3C[C@H](F)C4=CC(=O)C=C[C@]4(C)[C@@]3(F)[C@@H](O)C[C@@]12C | – | 3.23% (inactive)
25 | CCCCC(=O)O[C@]1(C(=O)CO)CC[C@H]2[C@@H]3CCC4=CC(=O)CC[C@]4(C)[C@H]3[C@@H](O)C[C@@]21C | – | -6.29% (inactive)
26 | CCC(C(=O)OCCN(CC)CC)c1ccccc1 (stereo unspecified) | – | -27.1% (inactive)
27 | COc1cccc2c1C(=O)c1c(O)c3c(c(O)c1C2=O)C[C@@](O)(C(=O)CO)C[C@@H]3O[C@H]1C[C@H](N)[C@H](O)[C@H](C)O1 | 9.27 µM (active) | –
28 | C[C@]12C=CC(=O)C=C1CC[C@@H]1[C@@H]2[C@@H](O)C[C@@]2(C)[C@H]1CC[C@]2(O)C(=O)CO | – | 10.4% (inactive)
29 | CC(=O)OCC(=O)[C@@]1(O)CC[C@H]2[C@@H]3CCC4=CC(=O)C=C[C@]4(C)[C@H]3[C@@H](O)C[C@@]21C | – | -3.71% (inactive)
30 | COCc1c(C(C)C)nc(C(C)C)c(/C=C/[C@@H](O)C[C@@H](O)CC(=O)O)c1-c1ccc(F)cc1 | 0.414 µM (active) | –
31 | NC(=O)CC[C@@H]1NC(=O)[C@H](Cc2ccccc2)NC(=O)[C@H](Cc2ccc(O)cc2)NC(=O)CCSSC[C@@H](C(=O)N2CCC[C@H]2C(=O)N[C@@H](CCCN=C(N)N)C(=O)NCC(N)=O)NC(=O)[C@H](CC(N)=O)NC1=O | – | 12.4% (inactive)
32 | CC1(C)O[C@@H]2C[C@H]3[C@@H]4C[C@H](F)C5=CC(=O)CC[C@]5(C)[C@H]4[C@@H](O)C[C@]3(C)[C@]2(C(=O)CO)O1 | – | -8.38% (inactive)
33 | CC(=O)Oc1ccc(C(c2ccc(OC(C)=O)cc2)c2ccccn2)cc1 | – | 0.487% (inactive)
34 | C[C@@H]1C[C@H]2[C@@H]3C[C@H](F)C4=CC(=O)C(Cl)=C[C@]4(C)[C@@]3(F)[C@@H](O)C[C@]2(C)[C@@]1(O)C(=O)CO | – | 3.61% (inactive)
35 | C[C@@H]1C[C@H]2[C@@H]3CCC4=CC(=O)C=C[C@]4(C)[C@@]3(F)[C@@H](O)C[C@]2(C)[C@H]1C(=O)CO | – | 0.385% (inactive)
36 | CN(C)C(=S)SC(=S)N(C)C | – | -14.2% (inactive)
